According to the supplement of paper PMC9446081:
± gives the standard deviation of the averaged measurements.

Columns and labels:
Assay in all cases: relative enzymatic activity vs untreated control (fraction); higher = less inhibition
Conditions in all cases: 100 µM; incubation time: 2 h at 37 C
DNA gyrase = tested on: DNA gyrase
Protocol: (§1)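 In vitro enzymatic inhibition assays (ProFoldin kits) for 12 purified essential E. coli enzymes or complexes, each treated with 218 active antibacterial compounds at 100 µM for 2 h at 37°C. Read-outs were fluorescence or absorbance (phosphate detection, dye binding), converted to activity via standard curves and expressed relative to untreated DMSO controls.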

DNA helicase = DNA helicase (UniProt P0ACB1)
Chain of DNA helicase (P0ACB1 whole entry): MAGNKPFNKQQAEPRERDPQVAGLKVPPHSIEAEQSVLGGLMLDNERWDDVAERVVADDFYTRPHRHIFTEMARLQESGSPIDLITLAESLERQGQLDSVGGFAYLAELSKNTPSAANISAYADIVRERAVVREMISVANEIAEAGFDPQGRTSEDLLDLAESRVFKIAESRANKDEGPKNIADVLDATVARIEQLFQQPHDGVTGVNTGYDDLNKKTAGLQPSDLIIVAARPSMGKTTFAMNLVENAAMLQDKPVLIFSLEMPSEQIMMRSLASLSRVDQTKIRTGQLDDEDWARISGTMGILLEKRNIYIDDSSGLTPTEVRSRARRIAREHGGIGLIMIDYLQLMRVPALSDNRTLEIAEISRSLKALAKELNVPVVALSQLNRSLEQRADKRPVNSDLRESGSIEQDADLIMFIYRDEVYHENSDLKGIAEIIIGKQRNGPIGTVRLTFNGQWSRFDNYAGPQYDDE
Protocol: as §1

DNA ligase = DNA ligase (UniProt B1XA82)
Chain of DNA ligase (B1XA82 whole entry): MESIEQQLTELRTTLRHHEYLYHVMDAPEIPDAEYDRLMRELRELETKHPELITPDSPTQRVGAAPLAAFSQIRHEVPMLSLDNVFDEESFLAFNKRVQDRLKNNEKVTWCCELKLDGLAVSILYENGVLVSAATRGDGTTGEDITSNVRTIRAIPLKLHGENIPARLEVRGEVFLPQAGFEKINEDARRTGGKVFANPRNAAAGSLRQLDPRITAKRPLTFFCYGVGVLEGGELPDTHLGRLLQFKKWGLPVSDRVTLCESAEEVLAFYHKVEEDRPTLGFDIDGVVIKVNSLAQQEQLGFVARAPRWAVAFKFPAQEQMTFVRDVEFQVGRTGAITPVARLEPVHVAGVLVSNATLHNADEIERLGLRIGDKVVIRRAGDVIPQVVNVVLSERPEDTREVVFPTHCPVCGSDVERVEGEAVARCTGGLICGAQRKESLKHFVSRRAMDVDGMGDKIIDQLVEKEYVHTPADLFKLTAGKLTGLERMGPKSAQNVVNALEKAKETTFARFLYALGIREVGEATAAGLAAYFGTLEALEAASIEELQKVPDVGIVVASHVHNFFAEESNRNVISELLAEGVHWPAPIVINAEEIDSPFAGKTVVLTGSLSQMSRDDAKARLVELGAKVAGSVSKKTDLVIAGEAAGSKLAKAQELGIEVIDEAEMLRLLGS
Protocol: as §1

DNA polymerase = DNA polymerase (UniProt P10443)
Chain of DNA polymerase (P10443 whole entry): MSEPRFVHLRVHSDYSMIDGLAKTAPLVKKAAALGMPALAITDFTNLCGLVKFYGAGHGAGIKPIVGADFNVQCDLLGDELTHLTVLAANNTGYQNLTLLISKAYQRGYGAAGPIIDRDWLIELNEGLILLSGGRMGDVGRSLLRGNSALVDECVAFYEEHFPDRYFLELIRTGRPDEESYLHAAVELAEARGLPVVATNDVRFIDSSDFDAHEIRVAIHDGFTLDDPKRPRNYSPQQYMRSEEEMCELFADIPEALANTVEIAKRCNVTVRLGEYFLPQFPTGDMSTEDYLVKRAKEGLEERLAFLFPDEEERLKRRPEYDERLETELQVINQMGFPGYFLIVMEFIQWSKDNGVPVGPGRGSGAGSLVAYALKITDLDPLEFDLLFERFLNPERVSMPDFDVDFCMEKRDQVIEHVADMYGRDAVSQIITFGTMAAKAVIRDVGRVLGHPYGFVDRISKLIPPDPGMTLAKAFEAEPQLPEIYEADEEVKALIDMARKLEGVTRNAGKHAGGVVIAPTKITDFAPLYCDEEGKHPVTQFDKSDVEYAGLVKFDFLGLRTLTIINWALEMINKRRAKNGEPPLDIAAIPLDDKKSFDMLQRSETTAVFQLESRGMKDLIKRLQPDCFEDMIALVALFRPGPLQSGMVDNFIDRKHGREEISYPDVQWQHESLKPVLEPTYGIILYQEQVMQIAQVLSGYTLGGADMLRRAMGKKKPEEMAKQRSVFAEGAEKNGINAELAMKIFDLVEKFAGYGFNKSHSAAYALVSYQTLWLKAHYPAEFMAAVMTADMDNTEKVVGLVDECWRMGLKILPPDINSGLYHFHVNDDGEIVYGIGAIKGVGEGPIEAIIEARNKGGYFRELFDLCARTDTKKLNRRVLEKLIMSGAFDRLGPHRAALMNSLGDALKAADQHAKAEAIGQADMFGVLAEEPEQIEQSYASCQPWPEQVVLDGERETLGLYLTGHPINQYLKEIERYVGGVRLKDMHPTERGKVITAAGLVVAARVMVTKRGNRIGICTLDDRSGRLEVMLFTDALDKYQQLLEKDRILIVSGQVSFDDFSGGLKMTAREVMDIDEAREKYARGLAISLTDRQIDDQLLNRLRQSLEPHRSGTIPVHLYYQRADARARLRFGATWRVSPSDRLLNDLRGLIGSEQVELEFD
Protocol: as §1

DNA primase = DNA primase (UniProt P0ABS7)
Chain of DNA primase (P0ABS7 whole entry): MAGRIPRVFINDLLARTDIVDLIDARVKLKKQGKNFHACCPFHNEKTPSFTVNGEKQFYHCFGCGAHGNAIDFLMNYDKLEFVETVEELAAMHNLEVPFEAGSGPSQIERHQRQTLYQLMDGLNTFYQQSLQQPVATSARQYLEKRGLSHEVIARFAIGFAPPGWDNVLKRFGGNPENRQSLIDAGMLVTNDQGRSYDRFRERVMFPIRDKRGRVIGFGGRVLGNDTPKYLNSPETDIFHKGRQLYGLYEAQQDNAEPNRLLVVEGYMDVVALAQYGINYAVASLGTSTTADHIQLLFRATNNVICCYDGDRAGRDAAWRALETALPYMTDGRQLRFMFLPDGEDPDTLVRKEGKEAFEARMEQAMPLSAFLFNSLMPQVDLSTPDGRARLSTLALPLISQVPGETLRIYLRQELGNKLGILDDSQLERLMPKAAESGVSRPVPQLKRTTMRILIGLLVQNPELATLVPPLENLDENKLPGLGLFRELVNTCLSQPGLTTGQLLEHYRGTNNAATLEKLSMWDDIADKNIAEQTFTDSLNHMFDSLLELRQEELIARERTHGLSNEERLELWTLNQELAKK
Protocol: as §1

GlmU = GlmU (UniProt A7ZTU1)
Chain of GlmU (A7ZTU1 whole entry, looked up): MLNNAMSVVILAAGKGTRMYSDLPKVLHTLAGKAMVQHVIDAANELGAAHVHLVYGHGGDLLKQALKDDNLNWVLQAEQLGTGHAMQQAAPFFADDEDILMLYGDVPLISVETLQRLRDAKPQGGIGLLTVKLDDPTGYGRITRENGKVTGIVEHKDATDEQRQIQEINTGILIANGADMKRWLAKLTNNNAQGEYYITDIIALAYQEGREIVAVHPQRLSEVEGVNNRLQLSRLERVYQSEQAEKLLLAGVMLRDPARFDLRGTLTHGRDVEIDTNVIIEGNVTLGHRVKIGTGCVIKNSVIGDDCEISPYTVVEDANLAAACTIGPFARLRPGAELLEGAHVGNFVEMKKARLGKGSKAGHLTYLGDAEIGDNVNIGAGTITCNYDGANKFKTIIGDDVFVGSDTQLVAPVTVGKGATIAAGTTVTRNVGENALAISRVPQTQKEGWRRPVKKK
Protocol: as §1

Guanlyate kinase = Guanlyate kinase (UniProt Q0TBG1)
Chain of Guanlyate kinase (Q0TBG1 whole entry): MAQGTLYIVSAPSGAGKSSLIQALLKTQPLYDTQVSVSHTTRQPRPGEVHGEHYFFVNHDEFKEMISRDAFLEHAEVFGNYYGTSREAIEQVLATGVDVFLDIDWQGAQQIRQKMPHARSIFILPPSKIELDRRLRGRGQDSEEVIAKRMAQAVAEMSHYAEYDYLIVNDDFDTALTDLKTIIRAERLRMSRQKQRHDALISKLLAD
Protocol: as §1

MurA = MurA (UniProt Q3YX52)
Chain of MurA (Q3YX52 whole entry): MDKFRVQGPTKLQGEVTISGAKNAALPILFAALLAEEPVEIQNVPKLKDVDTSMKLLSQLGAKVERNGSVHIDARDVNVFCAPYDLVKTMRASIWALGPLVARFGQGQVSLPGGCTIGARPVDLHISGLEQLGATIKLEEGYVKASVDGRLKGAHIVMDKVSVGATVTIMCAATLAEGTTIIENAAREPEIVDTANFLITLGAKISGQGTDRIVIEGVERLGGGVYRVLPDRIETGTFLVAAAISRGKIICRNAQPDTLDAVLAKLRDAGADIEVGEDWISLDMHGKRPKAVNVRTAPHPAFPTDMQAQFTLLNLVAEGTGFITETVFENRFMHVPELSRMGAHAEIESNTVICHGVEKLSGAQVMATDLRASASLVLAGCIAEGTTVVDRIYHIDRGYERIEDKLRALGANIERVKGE
Protocol: as §1

MurD = target: T1, MurD (UniProt P14900)
T1 sequence (whole entry): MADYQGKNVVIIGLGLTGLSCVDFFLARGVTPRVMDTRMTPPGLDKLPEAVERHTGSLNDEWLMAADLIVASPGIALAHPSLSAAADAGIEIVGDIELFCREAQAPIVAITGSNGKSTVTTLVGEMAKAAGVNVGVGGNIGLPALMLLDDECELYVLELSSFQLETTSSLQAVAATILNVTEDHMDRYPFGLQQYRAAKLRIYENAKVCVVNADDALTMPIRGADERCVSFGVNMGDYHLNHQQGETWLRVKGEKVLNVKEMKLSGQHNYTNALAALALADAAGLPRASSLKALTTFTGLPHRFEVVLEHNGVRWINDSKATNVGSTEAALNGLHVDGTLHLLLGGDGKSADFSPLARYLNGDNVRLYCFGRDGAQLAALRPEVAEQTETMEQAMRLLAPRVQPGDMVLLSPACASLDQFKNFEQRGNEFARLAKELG
Protocol: as §1

MurF = target: T2, MurF (UniProt P11880)
T2 sequence (whole entry): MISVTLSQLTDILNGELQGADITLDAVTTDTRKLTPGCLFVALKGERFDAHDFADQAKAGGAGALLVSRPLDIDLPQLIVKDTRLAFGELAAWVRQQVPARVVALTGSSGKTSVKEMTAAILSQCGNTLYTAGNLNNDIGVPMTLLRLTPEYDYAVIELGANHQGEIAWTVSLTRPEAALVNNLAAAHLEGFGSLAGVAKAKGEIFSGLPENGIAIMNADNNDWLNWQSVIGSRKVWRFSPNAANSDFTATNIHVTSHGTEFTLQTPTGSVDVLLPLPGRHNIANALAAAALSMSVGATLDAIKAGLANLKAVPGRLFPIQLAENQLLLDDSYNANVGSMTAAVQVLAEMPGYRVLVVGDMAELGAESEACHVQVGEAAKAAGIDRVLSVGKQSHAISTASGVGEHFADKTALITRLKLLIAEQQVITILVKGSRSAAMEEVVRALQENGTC
Protocol: as §1

RNA polymerase = tested on: RNA polymerase
Protocol: as §1

| Structure (SMILES) | relative enzymatic activity (DNA gyrase) | relative enzymatic activity (DNA helicase) | relative enzymatic activity (DNA ligase) | relative enzymatic activity (DNA polymerase) | relative enzymatic activity (DNA primase) | relative enzymatic activity (GlmU) | relative enzymatic activity (Guanlyate kinase) | relative enzymatic activity (MurA) | relative enzymatic activity (MurD) | relative enzymatic activity (MurF) | relative enzymatic activity (RNA polymerase) |
| --- | --- | --- | --- | --- | --- | --- | --- | --- | --- | --- | --- |
| CC1c2cccc(O)c2C(=O)C2=C(O)C3(O)C(=O)C(C(N)=O)=C(O)C(N(C)C)C3C(O)C21.Cl (stereo not drawn) | 0.996 ± 0.098 | 0.728 ± 0.41 | 1.05 ± 0.12 | 1.34 ± 0.32 | 0.734 ± 0.2 | 0.971 ± 0.048 | 1.12 ± 0.046 | 0.431 ± 0.093 | 0.572 ± 0.37 | 0.943 ± 0.17 | 0.9639 ± 0.0043 |
| CCn1cc(C(=O)O)c(=O)c2cc(F)c(N3CCNCC3)cc21 | 0.00604 ± 0.0086 | 0.468 ± 0.034 | 0.906 ± 0.16 | 1.37 ± 0.53 | 0.659 ± 0.12 | 1.01 ± 0.015 | 1.01 ± 0.11 | 0.799 ± 0.017 | 0.573 ± 0.36 | 0.977 ± 0.21 | 0.849 ± 0.075 |
| O=C(NO)c1cn(-c2cccc(C(=O)N3CCC4(CC3)C(=O)NCN4c3ccccc3)c2)nn1 | ≤ 0 | 0.0673 ± 0.0027 | 0.205 ± 0.025 | 0.00452 ± 0.00034 | ≤ 0 | 0.656 ± 0.088 | ≤ 0 | 0.245 ± 0.072 | 0.36 ± 0.22 | 0.634 ± 0.13 | 0.00747 ± 0.0021 |
| Oc1c(Cl)cc(Cl)c(Cl)c1Cc1c(O)c(Cl)cc(Cl)c1Cl | 0.191 ± 0.12 | 0.06883 ± 0.00038 | 0.514 ± 0.1 | 0.222 ± 0.019 | 0.436 ± 0.0013 | 1.07 ± 0.11 | 0.162 ± 0.0089 | 0.899 ± 0.6 | 1.25 ± 0.89 | 0.446 ± 0.1 | 0.293 ± 0.0084 |
| CC1CCc2cc(F)cc3c(=O)c(C(=O)O)cn1c23 (stereo not drawn) | 0.0609 ± 0.086 | 0.593 ± 0.15 | 0.937 ± 0.35 | 1.41 ± 0.53 | 0.655 ± 0.13 | 0.9984 ± 0.0089 | 1.03 ± 0.1 | 0.715 ± 0.16 | 0.568 ± 0.39 | 0.97 ± 0.2 | 1.04 ± 0.22 |
| COC12C(COC(N)=O)C3=C(C(=O)C(C)=C(N)C3=O)N1CC1NC12 (stereo not drawn) | 1.01 ± 0.063 | 0.964 ± 0.15 | 1.03 ± 0.025 | 1.31 ± 0.47 | 0.728 ± 0.2 | 1.02 ± 0.018 | 1.05 ± 0.032 | 0.264 ± 0.12 | 0.589 ± 0.41 | 1.01 ± 0.23 | 0.882 ± 0.01 |
| CON=C(C(=O)NC1C(=O)N2C(C(=O)OCOC(=O)C(C)(C)C)=C(C=Cc3scnc3C)CSC12)c1csc(N)n1 (stereo not drawn) | 0.894 ± 0.26 | 0.379 ± 0.064 | 1.24 ± 0.4 | 1.24 ± 0.33 | 0.894 ± 0.029 | 0.914 ± 0.031 | 0.794 ± 0.14 | 0.253 ± 0.062 | 0.568 ± 0.41 | 0.893 ± 0.24 | 0.872 ± 0.034 |
| CCn1nc(C(=O)O)c(=O)c2cc3c(cc21)OCO3 | 0.136 ± 0.013 | 0.479 ± 0.042 | 1.093 ± 0.01 | 1.29 ± 0.3 | 0.744 ± 0.21 | 0.99 ± 0.077 | 1.013 ± 0.0046 | 0.762 ± 0.17 | 0.61 ± 0.41 | 0.86 ± 0.028 | 0.929 ± 0.051 |
